Experimental data reported in a collection of fitness landscapes (doi:10.1016/j.celrep.2020.107928).
Over roughly 81,000 sequences, “one-hybrid fitness for binding NBS DNA” has its median near -0.1; the highest 2% begin near 0.36. The entries come from a sample that favours the highest values as a whole.

B1: Caulobacter ParB omega fusion; a variant is named by its letters at X, in order, B8GW30 (parent)
chain: MESVVVGEPGMSEGRRGLGRGLSALLGEVDAAPAQAPGEQLGGSREAPIEILQRNPDQPRRTFREEDLEDLSNSIREKGVLQPILVRPSPDTAGEYQIVAGERAWRAAQRAGLKTVPIMVRELDDLAVLEIGIIENVQRADLNVLEEALSYKVLMEKFERTQENIAQTIGKSXSHVANXMRLLXLPDEVQSYLVSGELTAXHARAIAAAADPVALAKQIIEGGLSVRETEALARKAPNLSAGKSKGGRPPRVKDTDTQALESDLSSVLGLDVSIDHRGSTGTLTITYATLEQLDDLCNRLTRGI

Variants of: B1
Experiment: one-hybrid fitness for binding NBS DNA (the Noc-binding site; scaled: cognate 1, non-cognate 0); higher = stronger binding
Conditions: with NBS DNA site
In short: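 Values were rescaled so that cognate is 1 and non-cognate is 0. Each is a fitness, the log change in a variant's read ratio to wild type from Illumina reads of plasmids before and after selection, with three replicate libraries pooled and variants under 10 reads dropped. Selection of the Caulobacter ParB libraries, four specificity codons randomised, used E. coli USO with a HIS3 reporter, site 19 bp from the promoter, on M9-minus-histidine with 0.1 mM IPTG and 5 mM 3-AT for 48 hours at 37°C.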

one-hybrid fitness for binding NBS DNA, 0.447:
RRQH

one-hybrid fitness for binding NBS DNA, 0.237:
RQKV

one-hybrid fitness for binding NBS DNA, 0.282:
RTDR
QMVS

one-hybrid fitness for binding NBS DNA, 0.277:
QMKP

one-hybrid fitness for binding NBS DNA, 0.4:
QMKN
QKRM

one-hybrid fitness for binding NBS DNA, 0.434:
RKES

one-hybrid fitness for binding NBS DNA, 0.69:
RRQS

one-hybrid fitness for binding NBS DNA, 0.575:
RTQR

one-hybrid fitness for binding NBS DNA, 0.354:
RTIR

one-hybrid fitness for binding NBS DNA, 0.381:
QYVR

one-hybrid fitness for binding NBS DNA, 0.461:
RTLR

one-hybrid fitness for binding NBS DNA, 0.379:
QHRM

one-hybrid fitness for binding NBS DNA, 0.283:
QMVQ

one-hybrid fitness for binding NBS DNA, 0.404:
RTWR

one-hybrid fitness for binding NBS DNA, 0.423:
RAYS
RCFT

one-hybrid fitness for binding NBS DNA, 0.212:
RKFH

one-hybrid fitness for binding NBS DNA, 0.564:
RARS

one-hybrid fitness for binding NBS DNA, 0.505:
QCRM

one-hybrid fitness for binding NBS DNA, 0.433:
QQTS

one-hybrid fitness for binding NBS DNA, 0.475:
RKER

one-hybrid fitness for binding NBS DNA, 0.264:
QQTH

one-hybrid fitness for binding NBS DNA, 0.306:
RARH

one-hybrid fitness for binding NBS DNA, 0.417:
QMKQ

one-hybrid fitness for binding NBS DNA, 0.528:
RKET

one-hybrid fitness for binding NBS DNA, 0.99:
QYKR

one-hybrid fitness for binding NBS DNA, 0.262:
RAWS
RTER

one-hybrid fitness for binding NBS DNA, 0.484:
RANS

one-hybrid fitness for binding NBS DNA, 0.437:
RKFT

one-hybrid fitness for binding NBS DNA, 0.622:
RTGR

one-hybrid fitness for binding NBS DNA, 0.27:
RSWR

one-hybrid fitness for binding NBS DNA, 0.668:
QMKS

one-hybrid fitness for binding NBS DNA, 0.562:
QTRM

one-hybrid fitness for binding NBS DNA, 0.543:
QRPR

one-hybrid fitness for binding NBS DNA, 0.522:
RTYR

one-hybrid fitness for binding NBS DNA, 0.228:
RCQH

one-hybrid fitness for binding NBS DNA, 0.559:
QMKH

one-hybrid fitness for binding NBS DNA, 0.631:
RTHR

one-hybrid fitness for binding NBS DNA, 0.648:
QQTR

one-hybrid fitness for binding NBS DNA, 0.322:
RRQN
QMKI

one-hybrid fitness for binding NBS DNA, ≤ 0.2:
TIIA
APSV
HMQC
LRDK
SENT
LQVS
PPFG
RSHK
QQTC
QQTF
QQTD
QQTN
QQTP
WSIE
GCAR
RQSC
YATR
SEFT
STWN
SNPF
LHCS
CNGF
FEEV
LQET
RADS
RANH
RARN
RAIS
DPHT
NPRM
HYCF
GLER
NTPI
RRQP
RCQG
RSQG
RRQD
PGAA
NLQS
HATK
WPRM
LVQN
DLGR
GFTS
QYVP
NYKR
EYKR
QYVN
KYYF
SYTG
PAEC
TFLC
RPWR
RTGP
RTRD
WHGR
SVYC
DNYS
AQDG
RTHG
RTCD
RTNP
RTHM
RTCN
RTSC
RTSF
MTRH
GPMF
VYNT
NQFD
GLEG
DQKV
ATVV
THMM
RTWP
RTLH
RTWD
RTQP
RTQN
RTLQ
QGED
DAQE
GQLV
RPFT
RKAG
RKFD
RKAK
RSFT
ALQE
NTTI
VKDD
SFVF
WRVA
QPIR
QKIH
QRPN
QRID
QRIF
HKRE
TTVD
RYII
YVSR
VVAC
CQVS
GESL
PASE
TQWR
YKER
SGPG
RKEC
RKED
RKEP
RSET
RSER
RKEN
TPNM
GAKV
PFSN
GRHM
ESQL
SDYT
TGQV
AFRG
AFCR
QMQQ
TPAD
CAYF
LIRD
PIRV
QHQM
QPRM
QKDM
QHDM
QTYM
QCYM
QTDM
QKYM

one-hybrid fitness for binding NBS DNA, 0.405:
RCWR

one-hybrid fitness for binding NBS DNA, 0.313:
QMKD

one-hybrid fitness for binding NBS DNA, 0.476:
QCIR

one-hybrid fitness for binding NBS DNA, 0.208:
RTPR

one-hybrid fitness for binding NBS DNA, 0.271:
RTGH
QKPR

one-hybrid fitness for binding NBS DNA, 0.3:
QMKF

one-hybrid fitness for binding NBS DNA, 0.336:
QSIR

one-hybrid fitness for binding NBS DNA, 0.53:
RTCR

one-hybrid fitness for binding NBS DNA, 0.464:
QQTT

one-hybrid fitness for binding NBS DNA, 0.576:
RTSR

one-hybrid fitness for binding NBS DNA, 0.37:
QKIR

one-hybrid fitness for binding NBS DNA, 0.643:
RKAT

one-hybrid fitness for binding NBS DNA, 0.215:
QMKE

one-hybrid fitness for binding NBS DNA, 0.686:
QRIR

one-hybrid fitness for binding NBS DNA, 0.377:
RRQG

one-hybrid fitness for binding NBS DNA, 0.744:
RTNR

one-hybrid fitness for binding NBS DNA, 0.818:
RTRR
